In the supplement of paper PMC6555819:

How the values were obtained:
Assay in all cases: PBM binding z-score (relative to random genomic background probes); higher = stronger binding; sequences stand for … in GC…GCGATTGACAGCGTAGAATGAAGG
[1] = test system: RARb homodimer (NR concentration 270 nM)
Method in brief: (§1)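 Scanned fluorescence from custom Agilent 4×180K protein-binding microarrays was regression-normalized. Binding z-scores use random background probes as reference. Ligand-free nuclear receptor dimers were incubated on the arrays for 1 h and detected with antibodies against each partner (one per run).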

[2] = test system: RARg:RXRa (NR concentration 270 nM, RXRa partner concentration 90 nM)
Method in brief: as §1

[3] = test system: RARg homodimer (NR concentration 270 nM)
Method in brief: as §1

[4] = test system: RXRa DBDmut IVT, anti-RXR (DBD mutation: RXRa K156A/R161A, NR concentration 90 nM)
Method in brief: as §1

[5] = test system: RXRa homodimer (NR concentration 180 nM)
Method in brief: as §1

[6] = test system: THRa:RXRa (NR concentration 90 nM, RXRa partner concentration 90 nM)
Method in brief: as §1

[7] = test system: THRa homodimer (NR concentration 90 nM)
Method in brief: as §1

[8] = test system: VDR homodimer (NR concentration 270 nM)
Method in brief: as §1

Sequence	PBM binding z-score [1]	PBM binding z-score [2]	PBM binding z-score [3]	PBM binding z-score [4]	PBM binding z-score [5]	PBM binding z-score [6]	PBM binding z-score [7]	PBM binding z-score [8]
TTAACAAGGTGAGCTGAGGTCGTTGATCCAACTC	1.42	1.03	1.09	0.404	1.42	4.55	2.04	1.8
GCTAGTTGGTTAGTAAAAGGTCACACACCGGTCG	4.86	4.87	4.08	0.675	5.33	3.66	2.08	1.85
GCTAGTTGGTCGGTAAAAGGTCACACACCGGTCG	4.97	5.3	4.72	0.311	5.42	3.47	1.92	1.59
TCATATAGGTAAATGCTAGGTTAAAGTCCGATCT	0.967	0.772	0.598	1.74	0.914	1.35	0.664	0.441
GCAGCTAGGTCAACTGATGGTCAGCTAAAGCTCG	3.08	5.02	5.33	0.798	2.52	2.6	0.305	-0.435
GCTTACGGGTCAAATGTTATAGCATGAATAGAAT	2.6	4.88	4.02	2.4	5.86	2.54	-0.146	1.1
GATACAGGGTCAGCTAGATGCCAGAGTATGGAAA	2.84	4.95	4.12	1.23	4.38	2.87	0.0826	0.494
GCGACTGGGGCATCAGCAGGTTACCGTAACTTAA	1.14	0.702	0.193	-0.433	0.309	1.03	-0.152	-0.576
AGAATGAGGTTATTAAGTTCAGGGAATTGCGGTC	2.35	2.35	1.43	3.07	2.52	3.11	1.36	6.33
CGAACGAGGGCATGAGTTGATAGTAAATGCCGAT	0.956	1.48	1.7	2.41	1.09	1.33	-0.0333	1.98
CTACCAAGGTTAACAAGGTCGTTGATTACTATTC	2.69	2.82	2.39	2.35	2.98	3.39	1.93	3.98
GCGACTGGGGCAAAGCAGCTTACCATAAGGTTGG	-0.0781	-0.172	0.112	-0.131	-0.267	-0.139	-0.756	-0.658
TCTTATAGGTAAACAGGTGAAAGTCCGTAAGTTA	0.802	0.615	0.392	1.1	0.864	0.793	0.397	0.462
CAAACTACGTCACGAAAGGTCAAAGTCGAATGAC	4.48	5.61	5.12	1.05	6.68	3.93	1.11	2.66
CAAACTAGGTCACAGAGGTCATAGTCCGTGCGTA	5.33	6.83	7.33	3.4	7.32	4.76	3.22	7.02
TCATATAGGTAAAAGGGGAAAGTCGGTGTGGTAA	0.789	0.447	0.236	1.95	1.19	0.512	0.383	0.386
CGTCCAAGGTCAGCAGGTCAGTGAAAGCGACGTG	5.12	6.35	6.64	2.54	4.82	4	2.28	1.77
AGATTGAGGTTATACGTAGATCAGGGAAGAAAGT	0.842	1.71	0.96	1.28	2.2	2.24	0.943	0.908
GCAGACAGGTGAAACGCAGGTAACTCGGGGTGGC	0.185	0.966	0.131	-0.847	0.633	1.55	-0.0919	-0.486

Sequence	PBM binding z-score [1]	PBM binding z-score [2]	PBM binding z-score [3]	PBM binding z-score [4]	PBM binding z-score [5]	PBM binding z-score [6]	PBM binding z-score [7]	PBM binding z-score [8]
TCTAGTTGGTCAAAGGTCACACAGTCGAAATGCG	5.27	7.05	6.38	1.73	8.22	4.12	2.06	2.98
TCTGCTAGGTCAGTGGGTCAGCTAACGAGCTGCC	3.84	3.92	4.5	0.404	2.23	1.94	0.337	-0.31
ATATGTAGGATAAGGGTCATTCAGGTTGGTTCGC	3.69	3.9	3.42	2.09	4.8	3.25	1.38	4.54
CCGAGTAGGTTACGGGGCATTCAGGCAACGGTGA	1.11	1.02	1.07	-0.416	1.16	0.851	-0.136	0.121
CCTTACGGGTCACGAGGTTCTAGCACGACGAGCG	3.27	5.61	5.78	1.49	6.58	3.25	0.28	1.86
CCAGACAGGTGTGAAGGTAACTCAGCCTCGATTA	0.327	-0.276	-0.122	0.399	-0.117	0.116	0.347	0.0431
CGTCCAAGGTCATAGGAGGTCAGTGAAGACAGAT	5.19	6.63	7.12	3.93	6.4	5.42	3.01	4.13
TCTTGTAGATCTATAGAGGTTAAGAAAGTGCGCT	1.12	0.795	0.399	0.575	1.43	1.35	-0.418	0.121
TCTCGGAGGACACGAAAGGTCAGGGCTCGACATC	4.94	4.98	5.69	1.1	4.39	3.83	2	0.976
ACAGACAGGTGATGAAGGTAACTCCGGCTATCAT	0.376	0.136	0.355	-0.394	0.346	0.328	0.183	-0.00954
GCTGCTAGGTCACCTGATGGTCAGCTAAAGCTCG	3.33	4.88	5.27	1.18	2.64	3	1.57	-0.0693
GGAATGAGGGCATTCGAGTTGATAGCATGGCGAT	0.662	1.15	1.22	3.43	0.995	3.3	0.191	3.8
CGTCCAAGGACAGAGAGGTCAGTGAATGCCGAGT	4	3.21	3.98	1.29	2.11	3.27	1.69	2.7
CCTTACGGGTCACTGACAGGTTATAGAATTTGGA	3.22	5.81	4.95	1.92	5.1	3.02	0.45	0.936
GCTACTGGGGCATCAGCAGGTTACCATAACTTAA	0.946	0.791	0.586	0.403	0.169	1.09	0.00611	-0.67
CCTACCGGGCCACGAAAGGTCATTGATTCAGTGA	4.84	4.67	4.47	0.0824	4.98	4.19	1.46	2.22
CCGAGCAGGTTATGGGGCATTCAGGCAACGGTGA	1.03	0.387	0.573	-0.126	0.679	0.573	0.0585	-0.392
ATATGTAAGTTAGCTGGGGTCATTCAGACTAGGC	3.29	3.58	2.19	1.95	5.13	4.31	3.21	4.9
CGAAATAGGTCAAGGACAGTGAATCTCCGCACGC	3.69	5.2	6.01	1.55	4.67	3.1	1.7	0.593

Sequence	PBM binding z-score [1]	PBM binding z-score [2]	PBM binding z-score [3]	PBM binding z-score [4]	PBM binding z-score [5]	PBM binding z-score [6]	PBM binding z-score [7]	PBM binding z-score [8]
AGAACGAGGTCAATGAGTTGATAGCACGGGTGGC	3.94	5.78	5.81	4.11	6.03	3.94	2.08	5.27
ATCTCAAGGTAACAAGTTCAGTGAAAGAGAGGAC	2.19	1.79	1.79	1.34	1.23	2.16	1.54	2.9
CCGACTGGGGCAAAGGTTACCATTCTCAGTACGA	2.08	3.4	1.6	0.683	3.26	1.66	-0.246	-0.419
TTACCAAGGTGAAAGGTCGTTGGTGCACGCCTTG	2.87	4.49	1.81	0.82	6.07	3.48	0.937	1.86
GGAACGTGGGCAAGTTGATAGCAGAGTTTGATGG	-0.282	-0.487	-0.279	0.175	-0.184	-0.685	-0.691	0.343
CCTGCTTGGTCATGGTCAGCTAATCTACAGTATG	0.424	0.464	0.774	0.252	0.162	-0.0915	-0.506	-0.205
CCTAGCAGGACAGGGTCACTCAAGCATTTCGCTT	2.77	3.14	2.23	1.06	3.54	3.19	1.44	1.5
CCTACTGGGCCAAATGTCATTGATTCCAATGCTC	0.556	0.265	0.594	0.342	0.124	-0.237	-0.347	-0.651
ATACCAAGGAGATCGTGAGGTCGTTGATACTAAC	0.696	0.264	0.458	0.394	0.833	2.37	1.63	3.26
ATCTCTAGGTAACCACGTTCAGTGAATGCCGAAC	0.366	0.142	0.288	-0.101	0.112	0.672	0.721	0.344
TGAATGAGGTTATAAGATCAGGGAGCGTTGCAAA	-0.251	1.37	0.756	0.685	1.8	1.61	-0.245	0.229
ATACCAAGGTGATCCTGAGGTCGTTGATACTAAC	1.82	2.54	0.948	0.968	2.08	3.67	2.52	2.87
TAGCCTGGGTCATTCAGGGGCCAGTATAGAAAGC	2.55	6.03	3.76	1.25	3.24	3.34	-0.502	0.911
CTTGCTAGGTCATGGTCAGCTAATCTACAGTATG	3.07	3.94	4.57	1.95	2.77	2.96	1.27	0.195
CGGACGAGGGCATGAGTTGATAGCAAATGCCGAT	0.742	1.16	1.89	2.01	0.928	1.17	-0.188	1.46
GCAGACAGGTGAAACGCAGGTAACTCAGGGTGGC	0.13	0.712	0.0344	-0.777	0.519	1.42	-0.615	-0.666
TGAATGAGGTCATAAGATCAGGGAACGTTGCAAA	3.34	5.65	5	3.74	5.88	3.85	2.43	3.77
CCGACTGGGGCAGAAAGGCTACCATACCATCCGG	0.243	-0.0591	-0.0697	-0.996	-0.122	-0.836	-0.539	-0.212
CCTAGTGGGTCAAGGTCACACACGCTATAGGTAC	4.58	5.74	6.11	1.58	5.6	4.22	3.74	3.44
